Source: PubChem (National Center for Advancing Translational Sciences (NCATS))
An excerpt weighted towards active compounds, which were near 18% of everything screened.
KAT2A inh = blocks human GCN5L2 histone acetyltransferase; GCN5L2 HAT assay, ThioGlo1 CoA-SH fluorescence; Q92830; Potency, µM (highest dose often 58.9 µM), inactives show at the highest dose activity change, negative = inhibition, most hits filed as inhibitors; 390,000 compounds, 0.21% hits
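Fluorescence readout, Ex340nm/Em540nm: ThioGlo1 (50uM final) reacts with free CoA thiol released as 20nM GCN5L2 acetylates H3(1-25) peptide (75uM) using acetyl-CoA (70uM). Compound and enzyme sat 15 min beforehand; 20 min room-temperature reaction.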
VDR inhibitor = vitamin D3 receptor (human) inhibition; P11473; VDR-SRC2-3 peptide fluorescence polarization, 2 h; Potency, µM, for inactives: max response, negative = inhibition, actives largely listed as inhibitors; 400,000 compounds, 0.93% hits
Target sequence (P11473 whole entry, looked up): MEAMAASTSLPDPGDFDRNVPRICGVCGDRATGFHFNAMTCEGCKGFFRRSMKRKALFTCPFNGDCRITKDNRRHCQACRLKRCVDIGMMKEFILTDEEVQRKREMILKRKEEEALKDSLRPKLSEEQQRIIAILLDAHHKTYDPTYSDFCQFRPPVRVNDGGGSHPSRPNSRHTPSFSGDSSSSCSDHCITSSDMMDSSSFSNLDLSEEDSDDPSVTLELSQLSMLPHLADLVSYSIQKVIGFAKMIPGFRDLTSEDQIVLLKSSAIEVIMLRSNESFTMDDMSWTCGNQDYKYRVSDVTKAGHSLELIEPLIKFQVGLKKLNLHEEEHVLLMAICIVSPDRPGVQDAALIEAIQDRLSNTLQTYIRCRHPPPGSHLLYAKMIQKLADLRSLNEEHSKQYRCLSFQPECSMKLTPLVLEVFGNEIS
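Two reagent solutions held at 4 deg C in the dark were dispensed, compounds pinned at 23 nl, and the mixture incubated 2 h at room temperature. Read-out: fluorescence polarization of VDR–SRC2-3 peptide binding.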
DT40 TDP1 CPT = DT40-hTDP1 cell growth loss with CPT; 420,000 compounds, 12% hits; chicken DT40 Tdp1-/-;hTDP1 cells + 20 nM CPT, ATP luminescence, 48 h; Potency, µM (highest dose often 46.2 µM), for inactives: at the highest dose activity change, negative = growth inhibition, actives largely listed as inhibitors; note: nearly all actives have a fitted effect of over 55% in size
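Chicken DT40 Tdp1-/- cells stably complemented with human TDP1 were seeded at 400 cells/well in medium containing 20 nM camptothecin, exposed to pin-transferred compounds, and grown at 37 °C for at least 48 hr. Viability was read as ATP luminescence.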
DT40 TDP1 no CPT = qHTS for Inhibitors of human tyrosyl-DNA phosphodiesterase 1 (TDP1): qHTS in cells in absence of CPT; Potency, µM (titrated, usually from 46.2 µM), for the others: top-dose activity change, negative = growth inhibition, usual class: inhibitors; 420,000 compounds, 15% hits; AID 686978, 2013; DT40 Tdp1-/- hTDP1 cells, no CPT, ATP luminescence, 48 h; note: nearly all actives have a fitted effect of over 55% in size
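Growth of hTDP1-complemented DT40 Tdp1-knockout cells is measured by ATP luminescence after at least 48 hr compound exposure at 37 °C, with DMSO substituting for the 20 nM CPT used in the parallel screen.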
TDP1 inh = blocks human tyrosyl-DNA phosphodiesterase 1; Q9NUW8; recombinant TDP1, AlphaScreen DNA substrate cleavage; Potency, µM (highest dose often 130 µM), without a hit: at the top dose activity change, negative = inhibition, hits mostly inhibitors; 350,000 compounds, 0.28% hits; note: nearly all actives have a fitted effect of over 40% in size
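Enzyme-compound mixtures sat 15 min at room temperature, followed by a 5 min reaction with 15 nM final substrate and 10 min with AlphaScreen beads. Recombinant human Tdp1 was used at 1 nM final.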
PLK1 PBD inh = inhibitors of human PLK1 polo-box domain binding | 360,000 compounds, 2.8% hits | Potency, µM, inactives show max response, negative = inhibition, most hits filed as inhibitors | P53350 | Plk1 PBD binding of FITC phosphopeptide, fluorescence polarization; note: series mostly up to about 57 µM; nearly all actives have a fitted effect of over 65% in size
* hit, by the source's call; ? = inconclusive; . = not tested or not shown; [ ] = dose if it differs, or a comment. Calls come from the whole dose curve; as a rule, active = well fitted curve in the direction sought with a large enough effect; inconclusive = small, poorly fitted or top-dose-only effect, or another doubt; inactive = no such curve, though single readings can be large; an effect the other way counts as inactive or inconclusive. % is set by controls: 0 for no effect and ±100 for the full control effect; potency is the fitted concentration of half-maximal effect.

SMILES | KAT2A inh | VDR inhibitor | DT40 TDP1 CPT | DT40 TDP1 no CPT | TDP1 inh | PLK1 PBD inh
Cc1cccc(CN2CCc3nnc(C(C)NC(=O)C4CCOCC4)n3CC2)c1 (configuration not stated) | . | . | 14% | 0% | . | .
Cc1ccc(C)n1-c1cccc(C(=O)Nc2ccccc2)c1 | -41% | -10% | ? | 15µM* | . | 0%
CNc1cncc(-c2ccoc2)n1 | . | . | ? | -25% | . | -7%
Cc1nn(-c2ccccc2)c(C)c1/C=N/NC(=O)c1cc(C(C)(C)C)[nH]n1 | -3% | 3% | ? | ? | 2% | -7%
COc1ccccc1N=c1scc(-c2ccc3c(c2)NC(=O)CO3)n1CC1CCCO1 (configuration not stated) | -10% | 13% | -95% | 18µM* | 5% | -4%
CCOc1ccc(/C=C/c2nc(C#N)c(Nc3ccc(OC)cc3)o2)cc1 | -4% | 12% | 21µM* | 16µM* | -2% | .
COc1ccc(CC(=O)OCC(=O)NC2CCCCC2)cc1OC | -1% | -4% | 3% | 1% | 0% | -4%
O=C(c1c2c(nc3ccccc13)C(=O)N(C1CCCCC1)C2)N1CCN(c2ccc(F)cc2)CC1 | 31% | 20% | 21µM* | 26µM* | 3% | .
COc1ccc(Cc2c(-c3cccc(Br)c3)nc3ccc(Br)cn23)c(C)c1 | . | . | ? | ? | . | -22%
CNC(=O)CSCc1cnn(-c2ccccc2)c1-n1cccc1 | -10% | 1% | 6% | -17% | 8% | 1%
Cc1nc2ccc(NC3=NCCCCC3)cc2s1 | -6% | ? | -3% | -21% | 10% | 30µM*
CCN(CC)c1ccc(S(=O)(=O)N2CCOCC2)cc1NC(=O)CSc1n[nH]c(N)n1 | 2% | -23% | ? | ? | -2% | -3%
CCc1cccc(C)c1NC(=O)c1cnn(-c2ccc(F)cc2)c1-n1cccc1 | 6% | 12% | . | . | -6% | .
CCOc1cc(N2CCOCC2)c(OCC)cc1NC(=O)C(NC(=O)c1c(F)cccc1F)C(C)C (configuration not stated) | . | -8% | ? | 9.2µM* | . | -11%
Cc1c(C(=O)O)cnc2c([N+](=O)[O-])cnn12 | -1% | 35µM* | 10µM* | 18µM* | -11% | 3.4µM*
COc1ccc(NS(=O)(=O)c2cccc(NC(=O)C3=NN(c4ccccc4)C(=O)CC3)c2)cc1 | -10% | 7% | ? | 15µM* | 2% | 5%
Cc1ccc(Nc2nc(N)nc(CN3CCN(Cc4ccc5c(c4)OCO5)CC3)n2)cc1 | 0% | -3% | 18µM* | 18µM* | 6% | -10%
O=C(c1cc2sccc2n1Cc1ccccc1)N1CCN(c2nc3ccccc3s2)CC1 | -6% | 4% | 15µM* | 15µM* | 3% | -5%
CCN(C(=O)Cc1ccccc1OC)c1nnc(-c2ccncc2)s1 | -10% | 1% | ? | 15µM* | 6% | -14%
CN(C(=O)c1ccc2c(c1)N(Cc1cccc(Cl)c1)C(=O)c1ccccc1S2(=O)=O)C1CCCCC1 | 0% | 16% | 21µM* | ? | 3% | .
NC(=O)CC(NC(=O)Cc1ccc(Br)cc1)c1ccc(N2CCC(N3CCCC3)CC2)c([N+](=O)[O-])c1 (configuration not stated) | 1% | -1% | -5% | -16% | . | -6%
Cc1ccc(CNC(=O)C2c3ccccc3C(=O)N3CCc4ccccc4C23)o1 (configuration not stated) | -6% | ? | ? | 23µM* | 4% | -16%
Cc1cccc(NC(=O)CN2CCN(C(=O)c3ccc(-c4nc5ccccc5s4)o3)CC2)c1C | -1% | 3% | ? | ? | 4% | ?
COc1ccc(NC(=O)C2CCN(S(=O)(=O)c3cn(C)nc3C)CC2)cc1 | -7% | 15% | -8% | -12% | -2% | -15%
CCCCNC(=O)CCCCC(=O)N/N=C/c1ccccc1Cl | -1% | -9% | -12% | ? | 2% | -8%
SMILES | KAT2A inh | VDR inhibitor | DT40 TDP1 CPT | DT40 TDP1 no CPT | TDP1 inh | PLK1 PBD inh
COc1cccc(CC2(CO)CCCN(Cc3ccc(OC)c(C)c3OC)C2)c1 (configuration not stated) | -18% | 6% | 18µM* | 16µM* | . | -8%
COc1cccc(NC(=O)Cn2nnc(-c3nc(-c4ccccc4)no3)c2N)c1 | -20% | 2% | ? | 18µM* | -6% | .
O=C(c1csnn1)N1CCC2(CC1)CCN(c1ccccn1)CC2 | 7% | ? | -11% | ? | . | .
COc1ccc(C(=O)/C=C/c2ccc(N3CCCCC3)c([N+](=O)[O-])c2)cc1 | -3% | ? | ? | ? | 4% | -3%
CCC(=O)Nc1cccc(NC(=S)NC(=O)c2ccc(Cl)cc2Cl)c1 | 9% | -9% | ? | ? | 5% | -14%
COc1cccc(N2CCN(c3ncnc4c3[nH]c3ccc(F)cc34)CC2C)c1 (configuration not stated) | -10% | 1% | 1.6µM* | 1.6µM* | 4% | -6%
COc1ccc(S(=O)(=O)Nc2noc3ccccc23)cc1OC | 0% | 2% | -23% | 6% | . | -11%
Cn1c(=NC(=O)c2ccc(F)cc2)sc2cc(Br)ccc21 | -2% | 18% | -11% | -16% | 2% | .
CCN(CC)c1ncnc2c1[nH]c1ccccc12 | -7% | 19% | 18µM* | 23µM* | 6% | -4%
COc1ccc(CC(C)CC(=O)NCCc2ccc(OC)c(OC)c2)cc1 (configuration not stated) | -27% | ? | -9% | ? | . | -4%
COc1cc(OC)c(NS(=O)(=O)c2cc(C(=O)OC(C)C(=O)NC3CC3)c(Cl)cc2Cl)cc1Cl (configuration not stated) | -3% | 6% | 18µM* | 23µM* | 2% | -4%
O=C(Nc1cccc(S(=O)(=O)N2CCCCC2)c1)C1CC(=O)N(Cc2ccccc2)C1 (configuration not stated) | -5% | 3% | ? | -2% | 2% | -7%
